Screening results from PubChem.
NPR1 activator = GC-A (human) enzyme activation. P16066. HEK293 GC-A cells, cGMP TR-FRET, EC30 ANP; 0% at EC30 ANP, 100% saturating ANP. activation, % at 10 µM. 370,000 compounds, 0.14% hits; in the data active means activation above about 40%
A3G deaminase = blocks human APOBEC3G single-stranded DNA deamination; Q9HC16; recombinant A3G, ssDNA deamination FAM/TAMRA fluorescence; inhibition, % at 20 µM; 330,000 compounds, 0.28% hits; AID 493012;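 active means inhibition of at least 40% at 20 µM, with no more than 30% in the related APOBEC3A deaminase screen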;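 further: plate controls were DMSO wells with A3G for no effect and wells lacking A3G enzyme for full effect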
A3A deaminase = inhibitors of human APOBEC3A DNA deaminase. inhibition, % at 20 µM. 330,000 compounds, 0.41% hits. recombinant A3A, FAM/TAMRA ssDNA deamination fluorescence;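 active means at least 40% inhibition at 20 µM here, with at most 30% in a related deaminase screen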;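 further: plate controls were A3A with DMSO for no effect and wells lacking A3A enzyme for full effect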
NPR2 activator = GC-B (human) receptor activation. 370,000 compounds, 0.11% hits. HEK293-GC-B cells, CNP EC30, cGMP TR-FRET; 0% at EC30 CNP, 100% saturating CNP. activation, % at 10 µM;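 active means activation at 10 µM reaching about 35% in either raw or pattern-adjusted values, limit read from the data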
Neddylation inh = blocks human cullin neddylation. inhibition, % at 25 µM. 360,000 compounds, 0.58% hits. AID 651699. P61081+Q13564. TR-FRET cullin neddylation, biochemical; in the data active means inhibition above about 36%
Target sequence (P61081 whole entry, looked up): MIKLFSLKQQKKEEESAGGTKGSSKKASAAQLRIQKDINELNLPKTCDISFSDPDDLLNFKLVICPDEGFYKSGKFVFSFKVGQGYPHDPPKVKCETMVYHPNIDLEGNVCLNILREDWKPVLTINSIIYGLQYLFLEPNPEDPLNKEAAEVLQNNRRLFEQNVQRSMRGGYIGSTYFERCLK
Target sequence (Q13564 whole entry, looked up): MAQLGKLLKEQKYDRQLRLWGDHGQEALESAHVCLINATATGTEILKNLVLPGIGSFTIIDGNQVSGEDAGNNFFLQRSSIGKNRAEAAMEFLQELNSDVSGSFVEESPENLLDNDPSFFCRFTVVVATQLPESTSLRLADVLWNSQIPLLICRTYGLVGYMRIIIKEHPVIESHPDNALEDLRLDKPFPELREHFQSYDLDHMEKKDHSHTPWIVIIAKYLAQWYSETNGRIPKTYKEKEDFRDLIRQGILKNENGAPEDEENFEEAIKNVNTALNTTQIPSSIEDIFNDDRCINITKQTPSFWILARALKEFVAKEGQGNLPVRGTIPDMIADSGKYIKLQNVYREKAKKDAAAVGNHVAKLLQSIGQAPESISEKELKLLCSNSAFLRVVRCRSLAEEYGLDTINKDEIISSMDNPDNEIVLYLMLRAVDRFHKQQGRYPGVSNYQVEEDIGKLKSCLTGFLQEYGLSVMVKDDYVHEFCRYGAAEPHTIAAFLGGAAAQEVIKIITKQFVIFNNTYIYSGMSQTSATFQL
PfGluPho inh = PfG6PD (Plasmodium falciparum) enzyme inhibition; PfGluPho enzyme, NADPH resazurin-diaphorase fluorescence; inhibition, % at 20 µM; 350,000 compounds, 0.78% hits;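 active means inhibition reaching at least a set limit at 20 µM in the primary screen, cut at about 59% in these data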;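 further: 0% = DMSO wells with substrate and 100% = DMSO wells lacking glucose-6-phosphate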
PfG6PD confirm = PfG6PD inhibition, single-dose confirmed | shares compounds with PfGluPho inh | recombinant PfGluPho, NADPH-diaphorase-resazurin fluorescence | inhibition, % at 20 µM | 2,400 compounds, 34% hits | AID 504753;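 active means inhibition of at least 50% at 20 µM in any single replicate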;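 further: 0% = DMSO with substrate and 100% = DMSO lacking glucose-6-phosphate substrate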
Diaphorase 10uM = counter-screen for P. falciparum G6PD inhibitors: diaphorase inhibitors, oxidizers; AID 504862; 820 compounds, 39% hits; diaphorase-coupled resazurin reduction, fluorescence, NADPH 10 uM; shares compounds with PfGluPho inh; inhibition, % at 20 µM;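 active means average inhibition reaching 50% or more with the compound at 20 µM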;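 further: resorufin red fluorescence formed as diaphorase reduces resazurin using NADPH; 0% = DMSO with enzyme and 100% = DMSO without enzyme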
Diaphorase 30uM = inhibits diaphorase or oxidizes, flagging false PfG6PD hits. shares compounds with PfGluPho inh. inhibition, % at 20 µM. AID 504863. Diaphorase/resazurin coupled assay, resorufin fluorescence, 30 uM NADPH. 820 compounds, 29% hits;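 active means inhibition averaging 50% or more, tested at 20 µM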;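 further: 0% = DMSO with enzyme and 100% = DMSO wells lacking diaphorase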
Neddyl inh conf = cullin neddylation inhibition, confirmation | shares compounds with Neddylation inh | TR-FRET cullin neddylation biochemical assay | calls only at 25 µM | 1,800 compounds, 13% hits | AID 652217; in the data active means inhibition above about 40%;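 further: neddylation substrate is the cullin 1 ring ligase complex with SKP2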
The depositor's hits bear a star; i = inactive; . = no result given; + = active, no number. Most compounds without a hit are left out; they make up all but 2% or so of the library.

SMILES | NPR1 activator | A3G deaminase | A3A deaminase | NPR2 activator | Neddylation inh | PfGluPho inh | PfG6PD confirm | others
CC(C)OC(=O)C1C(c2ccc(I)cc2)CC2CCC1N2C (stereo not drawn) | -21 | . | . | -18 | . | . | .
COc1ccc(OC)c(N2C(=O)NC(=O)/C(=C/c3ccc([N+](=O)[O-])s3)C2=O)c1 | -4 | 13 | 24 | 2 | -32 | 62* | 38
COc1cc2c(cc1OC)-c1c(OC)c(OC)cc3c1[C@H](C2)N(C)CC3 | 4 | -5 | 4 | -14 | -7 | 51 | .
CCCCC(=O)N/N=C/c1c(O)n(CCc2ccccc2)c(=O)[nH]c1=O | -3 | -7 | -3 | 2 | 45* | -19 | . | Neddyl inh conf=i
CN1CC[C@@]2(C)c3cc(O)ccc3N(C)[C@@H]12 | -3 | . | . | 0 | 1 | 83* | 104* | Diaphorase 10uM=74*;Diaphorase 30uM=48
Nc1ccc2c3c(cccc13)-c1ccccc1-2 | 23 | . | . | 0 | -258 | 79* | 82* | Diaphorase 10uM=-16;Diaphorase 30uM=-8
COC1CC=C2CCN3CCC4=C(CC(=O)OC4)C23C1 (stereo not drawn) | 5 | . | . | -7 | . | . | .
O=C(NC1CCCCC1)N1Cc2cc(Br)ccc2-n2nncc2C1 | -6 | . | . | -6 | . | . | .
C[C@]12CC[C@@H]3c4ccc(O)c(O)c4CC[C@H]3[C@@H]1CC[C@@H]2O | 3 | 64* | -1 | -4 | -1 | 100* | 93* | Diaphorase 10uM=8;Diaphorase 30uM=23
Cn1c(O)c(/C=N/NC(=O)c2ccncc2)c(=O)[nH]c1=S | 2 | -12 | -5 | -3 | 33 | -12 | .
O=C(c1cc(-c2ccc(Cl)cc2)n(-c2ccc(Cl)cc2Cl)n1)N1CCOCC1 | -12 | -7 | -1 | -19 | 2 | 82* | 25
COC(=O)C1CC(OC(C)=O)C(=O)[C@H]2C1(C)CC[C@H]1C(=O)OC(c3ccoc3)CC12C (stereo partly drawn) | 1 | . | . | -1 | . | . | .
O=C1Nc2ccc(Br)cc2C(c2ccc(Cl)cc2)=NC1O (stereo not drawn) | -4 | 1 | 1 | -1 | 3 | 100* | 75* | Diaphorase 10uM=83*;Diaphorase 30uM=67*
COc1ccc(OC)c(N2C(=O)/C(=C/c3ccco3)C(=O)NC2=S)c1 | . | 88 | 99 | . | . | 19 | .
COc1cc2c(cc1O)CC1c3c(cc(O)c(OC)c3-2)CCN1C (stereo not drawn) | -4 | -5 | 25 | 2 | 43* | 5 | .
CN(C)c1ccc(C=C2C(=O)NC(=S)NC2=O)cc1 | 9 | . | . | -5 | -15 | 69* | 41
COC(=O)C12CCc3c(ccc4cc(OC)ccc34)C1=CC(=O)C2 (stereo not drawn) | -1 | . | . | 2 | 23 | 71* | 28
O=C(NCCN1CCC2(CC1)C(=O)NCN2c1ccccc1)c1ccccc1F | -2 | . | . | 2 | . | . | .
CCCCn1c(O)c(/C=N/NC(=O)c2ccncc2)c(=O)[nH]c1=S | -2 | 6 | 8 | 0 | 40* | -1 | .
O=C(c1cc([N+](=O)[O-])ccc1N1CCNCC1)N1CCOCC1 | 3 | -2 | 2 | -2 | -15 | 7 | .
COc1cc(O)c(C(=O)O)c(-c2cc(O)c(O)cc2C)c1 | 1 | 15 | 2 | -10 | 3 | 105* | 107* | Diaphorase 10uM=38;Diaphorase 30uM=25
O=C(NCCN1CCC2(CC1)C(=O)NCN2c1ccccc1)c1cccs1 | -6 | . | . | 1 | . | . | .
c1ccc(-c2nc3ccccc3nc2-c2ccc(CN3CCC(n4nnc5ccccc54)CC3)cc2)cc1 | 0 | . | . | 4 | . | . | .
CN(C)c1ccc(C=C2C(=O)NC(=O)NC2=O)cc1 | 15 | . | . | 5 | 0 | 26 | .
CC[C@@H](CO)NC(=O)[C@@H]1C=C2c3cccc4[nH]cc(c34)C[C@H]2N(C)C1 | -4 | . | . | -5 | 45* | 25 | .
SMILES | NPR1 activator | A3G deaminase | A3A deaminase | NPR2 activator | Neddylation inh | PfGluPho inh | PfG6PD confirm | others
Cc1ccc(-c2cc(-c3ccccc3)cc(-c3ccccc3)[n+]2-c2ccc(C(=O)O)cc2)cc1 | 1 | -6 | 3 | 2 | 34* | -10 | . | Neddyl inh conf=+
CN1C2CCC1C(C(=O)Oc1ccccc1)C(c1ccc(Cl)cc1)C2 (stereo not drawn) | -26 | . | . | -23 | . | . | .
CC1(O)CCC2C3CCC4=CC(=O)CCC4=C3C=CC21C (stereo not drawn) | -2 | . | . | 1 | 40* | 26 | . | Neddyl inh conf=i
CC(C)CCP(=O)(O)O | 3 | . | . | 2 | . | . | .
O=C1NC(=O)N(c2ccc3c(c2)OCO3)C(=O)/C1=C/c1cccs1 | 25 | 26 | 8 | 8 | -1 | 67* | 45
Oc1ccc(O)c2c1C1(Cl)C(Cl)=C(Cl)C2(Cl)C1(Cl)Cl | -9 | . | . | 0 | 3 | 73* | 12
C=CCN1CC[C@@]2(C)c3cc(O)ccc3CC1[C@@H]2C | 5 | -4 | -6 | 3 | 6 | -20 | .
Clc1ccc(-c2nc3ccc(Cl)cn3c2CN2CCOCC2)cc1 | 9 | -2 | 0 | -5 | -15 | 60* | 33
CCCCCCC(=O)N/N=C/c1c(O)n(CCCC)c(=S)[nH]c1=O | -2 | 0 | -1 | 0 | 50* | -66 | . | Neddyl inh conf=i
NC(N)=N/N=C/c1ccc(N2CCOCC2)cc1 | -8 | -4 | 2 | -3 | 54* | 8 | . | Neddyl inh conf=i
COc1ccc(/C=N\N=C(N)N)cc1 | -2 | -6 | -5 | 5 | -24 | 10 | .
COc1ccc2c(c1)c(C(=O)O)c(C)n2CC(C)C | 2 | -2 | -5 | 3 | 13 | -15 | .
C=C1C(=O)O[C@@H]2C[C@@H](C)[C@@H]3C=CC(=O)[C@@]3(C)[C@@H](OC(=O)CC(=O)O[C@H]3[C@@H]4C(=C)C(=O)O[C@@H]4C[C@@H](C)[C@@H]4C=CC(=O)[C@]43C)[C@H]12 | 23 | -3 | 1 | 20 | -2 | 68* | 56* | Diaphorase 10uM=-6;Diaphorase 30uM=-3
COc1ccc(-[n+]2c(-c3ccccc3)cc(-c3ccc(C)cc3)cc2-c2ccccc2)cc1 | -19 | -7 | 0 | -5 | 21 | -5 | .
CCn1c(C)c(C(=O)Nc2ccc(OC)cc2)c2cc(OC)ccc21 | 4 | -9 | -2 | 1 | -7 | 66* | 26
Cc1ccc(-n2nc(C)cc2NC(=O)COc2cc(C)cc3oc(=O)c4c(c23)CCC4)cc1 | 0 | -7 | 3 | 1 | 43* | 8 | . | Neddyl inh conf=i
Cc1ccccc1C(=O)NCCN1CCC2(CC1)C(=O)NCN2c1ccccc1 | -2 | . | . | -7 | . | . | .
